Here are results for 22 molecules from PubChem BioAssay AID720566 (Broad Institute, 2013).

The target of this assay is Protein disulfide-isomerase A6 (Homo sapiens) (UniProt Q15084). The assay is described as follows: inhibitors of ERp5-mediated insulin aggregation, dose response, biochemical, turbidity, absorbance 650 nm, cherry-picked samples (AID 720566).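 Also: negative values mean less insulin aggregation so ERp5 inhibition.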

SMILES strings stand for the structures. Measured potencies and affinities stand elsewhere. Active and inactive are the calls of the source.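 The calls were made as follows: active = in all runs, an absorbance decrease of 25% or more of the average positive control decrease; inconclusive = runs conflict, with both active and inactive results; inactive = all runs inactive, opposite-direction effects included.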

Protein disulfide-isomerase A6 (Homo sapiens), sequence (Q15084 whole entry, looked up): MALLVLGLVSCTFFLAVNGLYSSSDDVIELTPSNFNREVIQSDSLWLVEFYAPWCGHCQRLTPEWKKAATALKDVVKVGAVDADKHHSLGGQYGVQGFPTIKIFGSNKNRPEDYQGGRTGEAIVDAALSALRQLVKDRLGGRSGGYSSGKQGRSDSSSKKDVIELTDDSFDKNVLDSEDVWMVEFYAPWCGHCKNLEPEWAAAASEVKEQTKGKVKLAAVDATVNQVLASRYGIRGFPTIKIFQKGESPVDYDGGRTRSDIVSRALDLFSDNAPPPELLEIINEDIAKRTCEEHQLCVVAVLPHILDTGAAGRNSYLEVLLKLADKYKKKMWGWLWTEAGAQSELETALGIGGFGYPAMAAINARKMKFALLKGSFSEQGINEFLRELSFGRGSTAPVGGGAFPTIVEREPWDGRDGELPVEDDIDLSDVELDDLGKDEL

Regarding `Cc1cccc(S(=O)(=O)N(C)C[C@H]2OCc3cnnn3CCCC(=O)N([C@@H](C)CO)C[C@H]2C)c1`, the outcome was inactive. To `C[C@@H]1CCCCO[C@@H](CN(C)C(=O)CCC(F)(F)F)[C@@H](C)CN([C@@H](C)CO)C(=O)c2cc(NS(=O)(=O)c3ccc(Cl)cc3)ccc2O1` belongs “inactive”.

Consider `CC(C)C#Cc1cnc2c(c1)C(=O)N([C@@H](C)CO)C[C@@H](C)[C@H](CN(C)C(=O)c1ccccc1F)O2`, for which the molecule was called inactive.

Take `CN(C)C(=O)C[C@H]1C[C@H]2c3cc(NS(C)(=O)=O)ccc3O[C@H]2[C@H](CO)O1`: the molecule was classed as inactive.

For `C[C@@H]1CN([C@H](C)CO)C(=O)c2cc(-c3cccc(C#N)c3)cnc2O[C@H]1CN(C)Cc1cncnc1`, the result was inactive. The result for `CC(=O)Nc1ccc2c(c1)C(=O)N(C)[C@H]1CC[C@@H](CC(=O)NCC3CC3)O[C@H]1CO2` reads “inactive”. To `C[C@@H]1CN([C@@H](C)CO)C(=O)Cc2cc(NS(=O)(=O)c3cccs3)ccc2O[C@H]1CN(C)C(=O)Nc1ccc(C(F)(F)F)cc1` belongs “inactive”. The result for `C[C@@H]1CN([C@@H](C)CO)C(=O)Cc2cc(NC(=O)Cc3ccccc3)ccc2O[C@@H]1CN(C)C(=O)Nc1ccc(C(F)(F)F)cc1` reads “inactive”; that for `COc1ccc2c3c([nH]c2c1)[C@@H](CO)N(C(=O)C1CCCC1)CC31CCN(C(=O)NC(C)C)CC1`, “inactive”. `O=C(C[C@@H]1C[C@H]2c3cc(NC(=O)C4CCC4)ccc3O[C@H]2[C@@H](CO)O1)NCC(F)(F)F`: the molecule was classed as inactive. Turning to `C[C@H]1CN([C@@H](C)CO)C(=O)Cc2cc(NC(=O)Nc3cccc4ccccc34)ccc2O[C@H]1CN(C)Cc1ccc(C(F)(F)F)cc1`, the molecule was called inactive. As for `COCC(=O)N1CC2(C1)CN(Cc1ccccc1F)[C@H](CO)c1[nH]c3cc(OC)ccc3c12`, the molecule was called inactive. The result for `CCN1[C@@H]2c3ccc(-c4ccccc4)c(=O)n3C[C@@H]2[C@@H](CO)[C@@H]1C(=O)NCC(F)(F)F` reads “inactive”. To `Cn1c(COc2ccccc2)nnc1SCC(=O)Nc1nnc(C2CC2)s1` belongs “inactive”; to `C[C@@H]1CN([C@H](C)CO)C(=O)c2cccc(NC(=O)Nc3ccc4c(c3)OCO4)c2O[C@H]1CN(C)Cc1ccc(Oc2ccccc2)cc1`, “inactive”; to `O=C(C[C@@H]1CC[C@@H]2[C@H](COC[C@@H](O)CN2S(=O)(=O)c2ccccc2)O1)NCCN1CCCC1`, “inactive”. To `C[C@@H]1CN([C@H](C)CO)C(=O)c2cccc(NC(=O)Nc3cccc4ccccc34)c2O[C@@H]1CN(C)C(=O)Nc1ccc(C(F)(F)F)cc1` belongs “inactive”; to `CC(=O)Nc1ccc2c(c1)C(=O)N(C)[C@H]1CC[C@H](CC(=O)NCC3CC3)O[C@@H]1CO2`, “inactive”; to `CCN(CC)S(=O)(=O)c1ccc2c(c1)N(CC(=O)NCCN1CCOCC1)C(=O)CO2`, “inactive”. In the case of `COc1ccc(NC(=O)Nc2ccc3c(c2)C(=O)N([C@H](C)CO)C[C@H](C)[C@@H](CN(C)C(=O)C2CCCCC2)OCCCC[C@H](C)O3)cc1`, the outcome was inactive. The result for `CN1CCN(C(=O)C[C@@H]2C[C@@H]3c4cc(NC(=O)C5CCOCC5)ccc4O[C@@H]3[C@H](CO)O2)CC1` reads “inactive”; that for `CC(C)(C)c1cc(NC(=O)c2ccco2)no1`, “inactive”.
